We go through 23 compounds from PubChem BioAssay AID504327 (National Center for Advancing Translational Sciences (NCATS), 2011).

SMILES strings stand for the structures. “And” between values parts separate entries of the source, which are not always exact repeats. Equal values may be shown once. Out of some 390,000 compounds screened, about 820 (0.21%) were called active. Where a call stands in place of a potency, no number is given. Inconclusive results (about 3%) are left out. Calls follow the shape of the dose curve; as a rule, active = well fitted inhibition curve with a large enough effect; inconclusive = small, poorly fitted or top-dose-only effect, or another doubt; inactive = no such curve, though single readings can be large or run the other way. Only a selection was taken, and actives are over-represented in it overall. More than one record can exist for a structure, and the calls need not agree.
Potency is read from the fitted curve at half-maximal effect.

The target of this assay is Histone acetyltransferase KAT2A (Homo sapiens) (UniProt Q92830). In words: qHTS Assay for Inhibitors of GCN5L2. The settings on record: GCN5L2 HAT assay, ThioGlo1 CoA-SH fluorescence; series mostly up to 58.9 µM. The source says: Histone acetyltransferase (HAT) enzymes transfer a […] group from acetyl-coenzyme A to the epsilon-amino group of conserved lysine residues of N-terminal histone tails. Acetylation results in charge neutralization of this positively charged amino acid, decreasing interactions with the […] backbone and making the DNA more accessible for transcription. HATs have been recognized as an emerging drug target for treatment of cancer, diabetes, asthma, chronic obstructive pulmonary disease, cardiac disease, and viral infection. Protein identified with HAT activity include the […] like 2 (GCN5L2, a.ka. Histone acetyltransferase KAT2A) which acetylates histone H3 at Lys9, 14, 18, 13, and to lesser extent histones H4 and H2B. This activates transcription of the gene by modulating chromatin structure and installing the acetyllysine recognition mark for bromodomain-containing coactivator proteins.
Chain of Histone acetyltransferase KAT2A (Homo sapiens) (Q92830 whole entry, looked up): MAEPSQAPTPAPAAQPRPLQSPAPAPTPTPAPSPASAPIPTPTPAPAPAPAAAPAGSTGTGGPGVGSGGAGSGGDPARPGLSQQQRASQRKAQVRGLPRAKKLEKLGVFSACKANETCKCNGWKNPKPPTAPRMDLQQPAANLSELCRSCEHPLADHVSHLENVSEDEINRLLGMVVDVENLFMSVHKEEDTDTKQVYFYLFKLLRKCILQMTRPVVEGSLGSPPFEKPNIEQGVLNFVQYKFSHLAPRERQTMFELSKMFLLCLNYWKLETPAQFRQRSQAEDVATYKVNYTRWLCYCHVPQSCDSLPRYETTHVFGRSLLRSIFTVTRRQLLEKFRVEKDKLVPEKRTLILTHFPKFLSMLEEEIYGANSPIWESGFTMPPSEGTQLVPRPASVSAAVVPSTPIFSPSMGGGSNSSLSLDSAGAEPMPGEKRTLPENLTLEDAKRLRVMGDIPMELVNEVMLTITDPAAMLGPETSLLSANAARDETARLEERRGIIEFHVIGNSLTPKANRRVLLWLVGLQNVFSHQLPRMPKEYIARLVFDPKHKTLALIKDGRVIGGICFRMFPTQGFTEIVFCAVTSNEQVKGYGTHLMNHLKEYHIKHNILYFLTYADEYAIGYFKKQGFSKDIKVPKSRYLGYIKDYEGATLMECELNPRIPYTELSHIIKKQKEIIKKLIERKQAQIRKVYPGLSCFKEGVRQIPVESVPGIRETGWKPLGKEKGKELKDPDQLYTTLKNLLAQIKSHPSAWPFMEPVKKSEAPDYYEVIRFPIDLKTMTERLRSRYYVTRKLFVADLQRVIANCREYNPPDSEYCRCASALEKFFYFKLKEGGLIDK
A quantitative high throughput screen was developed to identify small molecule inhibitors. The assay is based on the principle that it measures formation of reduced CoA with the pro-fluorescent maleimide derivative ThioGlo1 that becomes fluorescent upon reaction with the free thiol of CoA.
A large number of artifacts are expected in this primary screen, compounded by the assay format (fluorescent artifacts) and by the high top concentration tested for each substance. This BioAssay data deposition should be used with caution, and counterscreen and secondary assay validation is essential since very few actives from the primary screen are expected to be true inhibitors of GCN5L2.
[2] Yasgar, et al. Compound Management for Quantitative High-Throughput Screening. JALA. 2008 Apr;13(2):79-89.
[3] Inglese, et al. Quantitative high-throughput screening: a titration-based approach that efficiently identifies biological activities in large chemical libraries. Proc Natl Acad Sci. 1;103(31):11473-8. 2006. PMID: 16864780
NIH Molecular Libraries Probe Production Network [MLPCN]
NIH Chemical Genomics Center [NCGC]
Structural Genomics Consortium (SGC)
To each well of a 1,536w plate, 3ul of GCN5L2 (final concentration 20nM, in 50mM HEPES, 0.1mM EDTA (pH 7.5), 0.01% Tween-20 buffer) are added using a Kalypsys dispenser. Only buffer is added to some wells as a control. A Kalypsys pin-tool transferred 23nl of library compound solution in DMSO to each well, as well as the control inhibit garcinol. . Following a 15 min incubation of enzyme with compounds at room temperature, 1ul mixture of ThioGlo1 (50uM final), H3(1-25) peptide (75uM final), and Acetyl-CoA (70uM final) is added. Plates are read immediately on the ViewLux (PerkinElmer) (Ex340nm/Em540nm) for a 0 min read, incubated for 20 min at room temperature, and read again on the ViewLux with the same settings. The initial read was carried out to identify compounds that are potentially fluorescent.
For orientation: qHTS replaces the single test concentration by a dilution series.
In the case of `C[C@H]1C/C=C/[C@@H]2[C@@H]3O[C@]3(C)[C@@H](C)[C@H]3[C@H](Cc4ccccc4)NC(=O)[C@]32OC(=O)O/C=C/[C@](C)(O)C1=O`, the Potency result is “inactive”. On the same count and under the same terms, with `CC(C)=CCC[C@]1(C)[C@@H](CC=C(C)C)C[C@@]2(CC=C(C)C)C(=O)[C@]1(C(=O)C(C)C)C(=O)C(CC=C(C)C)=C2O` the figure was 28.2 µM (active). Take `N#Cc1c(Cl)c(Cl)c(Cl)c(C#N)c1Cl`: the Potency entry was “inactive”. On to `NCCc1c[nH]c2ccc(O)cc12`, for which the Potency entry is “inactive and 11.2 µM (active)”. On the same count and under the same terms, the same measure for `Nc1ccc(-c2ccc(N)c(N)c2)cc1N`: “inactive”; for `c1ccc(N2CC[C@@]3(CCCNC3)C2)nc1`: “inactive”.

Regarding `CC(=O)c1c(O)c(C)c(O)c(Cc2c(O)c3c(c(C(=O)/C=C\c4ccccc4)c2O)OC(C)(C)C=C3)c1O`, the Potency was 35.5 µM (active). For the compound `CCCCCCCCCCCCN=C(N)N`, the Potency entry is “inactive”. As for `CNCC[C@H](Oc1ccc(C(F)(F)F)cc1)c1ccccc1`, the Potency entry is “inactive and 8.91 µM (active)”. Regarding `N#Cc1cc(Br)c(O)c(Br)c1`, the Potency result was “inactive”. For `N#CC(C#N)=Cc1cc(O)c(O)c([N+](=O)[O-])c1`, the Potency entry was “inactive”.

Consider `COc1ccc2c3c1O[C@H]1C[C@@H](O)C=C[C@@]31CCN(C)C2`, for which the Potency result was “inactive”. On to `CC[C@@H]1CN2CC[C@@H]1C[C@H]2[C@H](O)c1ccnc2ccc(OC)cc12`, for which the Potency entry was “inactive”. Regarding `CCCCCCCCCCCCCC(=O)O[C@@H]1[C@@H](C)[C@@]2(O)[C@@H](C=C(CO)C[C@]3(O)C(=O)C(C)=C[C@@H]23)[C@@H]2C(C)(C)[C@]12OC(C)=O`, the Potency entry was “inactive”.

Consider `CC(C)(Cc1c[nH]c2ccc(Cl)cc12)NCCOc1ccccc1OCC1CC1`, for which the Potency result is “inactive”. Still for that read-out and setting: the same measure for `COC(=O)N1C(c2ccccc2)C1c1ccccc1` (stereo not drawn): “inactive”. As for `CC(=O)Oc1ccccc1C(=O)Nc1ncc([N+](=O)[O-])s1`, the Potency entry was “inactive”. `CN[C@@H]1C[C@H]2O[C@@](C)([C@@H]1OC)n1c3ccccc3c3c4c(c5c6ccccc6n2c5c31)C(=O)NC4`: the activity change, negative = inhibition is 4.47% [at 12.7 µM] (inactive). `CCCCC/C=C\C/C=C\C/C=C\C/C=C\CCCCCC(=O)NCCO`: the Potency entry was “inactive”. On the same count and under the same terms, with `CCCN(C/C=C/I)C1CCc2ccc(O)cc2C1` (stereo not drawn) the entry was “inactive”; with `CCCCC/C=C\C/C=C\C/C=C\C=C\[C@H](CCCC(=O)O)OO`, “inactive”. Still for that read-out and setting: with `COc1ccccc1-c1[se]c2ccccc2c1I` the entry was “inactive”; with `COc1ccc2[nH]cc(CCNCc3ccc(Br)cc3)c2c1`, “inactive”.
